The campaign covered roughly 53,000 compounds. About 900 (1.7%) showed an effect of 50% or more. The list comes from a sample in which strong results are over-represented; it also holds similar structures and randomly drawn compounds.
These molecules were tested on Mycobacterium tuberculosis (assay: Cornell - Phenotypic assay to identify agents that inhibit growth of Mycobacterium tuberculosis). Settings: 10 mM as filed; unlikely as a test dose.
Format: functional
Design: scale not given: direction of the effect not stated beside the values

SMILES	Percent Effect
Cc1cccc(-c2noc(C)c2C(=O)NC2CCCOC2)c1.O=C(O)CC(O)(CC(=O)O)C(=O)O (stereo not drawn)	20.12%
Cc1ccc(-c2nc(CN3CC(n4nc(C)cc4C)C3)no2)cc1	102.5%
CN(C)C(=O)N1CC2(CCNCC2)c2cc(Cl)ccc21.Cl	-44.55%
Cc1nn(C)c(C)c1CN1CCCC1c1nccc(CN(C)C)n1 (stereo not drawn)	-90.49%
O=C(c1cccc2ccnn12)N1CCCC1Cn1cccn1 (stereo not drawn)	2.312%
CN(C)c1nc2n(c(=O)n1)CCN2C(=O)Nc1cccc(Cl)c1	-1.647%
CNC(=O)c1cc(NC(=O)NC(C)CCc2cccn2C)ccc1F (stereo not drawn)	-1.57%
COCCC(=O)Nc1nccn1Cc1ccc(Br)cc1	27.83%
COCC1CN(Cc2ccc(F)cc2)Cc2nn(C)cc21.O=C(O)C(F)(F)F (stereo not drawn)	21.43%
CNS(=O)(=O)c1cc(C(=O)NC2CCOc3ccccc32)cc(C)c1C (stereo not drawn)	-0.5765%
Cl.O=C(NCCn1nc(C2CCNC2)c2cccnc21)c1ccccn1 (stereo not drawn)	-9.907%
Cc1cccnc1NC(=O)CC1(Cn2cnnn2)CCCCC1	1.711%
c1ccc2oc(CCCN3CCCC3Cn3cncn3)nc2c1 (stereo not drawn)	23.86%
CCc1nnc(CN(C)C(=O)C2CC(=O)N(C3CC3)C2)o1 (stereo not drawn)	20.13%
COc1ccc2[nH]c(CNc3cc(C4CCNCC4)nc(C)n3)cc2c1	70.58%
CCCOC1CCCN(Cc2nc(-c3ccc(F)cc3F)oc2C)C1 (stereo not drawn)	18.51%
CCOCC(=O)N1C[C@@H]2CC[C@H](Oc3ccccc3)[C@@H]2C1	-14.06%
O=C(NCC(F)(F)F)c1coc(COc2cccc(F)c2)n1	71.66%
CCn1nc(C)c2nc(C)nc(NC3CCCC3)c21	42.26%
Cc1cccc2c1C(=O)NC1(CCOCC1)N2	17.55%
CCC(CN1CCCC1)n1cncc1-c1cnn(-c2ccc(F)cc2)c1.Cl (stereo not drawn)	20.09%
Cc1ccc(S(=O)(=O)NCCNc2cc(-n3cccc3)ncn2)c(C)c1	53.05%
O=S(=O)(c1cccnc1)N1CCN(Cc2nc(-c3ccco3)cs2)CC1	31.36%
O=C(NCc1ccc(Br)cc1)C1(O)CCSCC1	26.99%
CCCN1C[C@H]2CC[C@@H]1CN(Cc1ccc(-n3cccn3)cc1)C2	53.91%
CCNc1ncc(C(=O)NCc2ccc(F)c(C(F)(F)F)c2)cn1	-33.7%

SMILES	Percent Effect
Cc1nn(C)c(N(C)C)c1CNCc1ccnc(N2CCOCC2)c1	31.35%
CCCN1CCCn2nc(CNS(=O)(=O)c3cccc(F)c3)cc2C1	-34.67%
COc1ccc(S(=O)(=O)Nc2cnc(N(C)C)nc2)cc1	-14.34%
NC(=O)CCSc1n[nH]c(-c2ccc3c(c2)CCC3)n1	8.887%
O=C(NCc1ccco1)[C@H]1COC[C@H]2CN(Cc3ccoc3)C[C@H]21.O=C(O)C(F)(F)F	-10.46%
O=C(CNc1ccc(OC2CCOC2)cc1)NCc1ccco1 (stereo not drawn)	37.67%
CC(C)CNc1nc(C(=O)/N=c2\[nH]nc(C(C)(C)C)s2)cs1	4.379%
Cc1cc(C)n(CC2CN(CC(=O)NC3CCCCC3)CCO2)n1 (stereo not drawn)	-10.09%
CCC1(O)CCCN(c2nc(-c3ccccn3)nc3c2c(C)nn3C)C1 (stereo not drawn)	23.24%
OCCN1CCN(Cc2cc(Cl)cc3cccnc23)CC1	-20.78%
CCOc1cccc(COC(=O)c2cscn2)n1	94.28%
Cc1ccc(CNS(=O)(=O)CCCC#N)cc1F	6.478%
CN(Cc1ccc(F)cc1)[C@@H]1CN(S(=O)(=O)N(C)C)C[C@H]1O	11.25%
CC(C)c1cc(=O)[nH]c(C(C)(C)N)n1.Cl	8.844%
CCOc1cccc2c1OCC(=O)N(c1ccc3c(c1)OCO3)C2	-8.978%
CC(C)NC(=O)[C@@]12CCO[C@@H]1CCN(Cc1ccc3c(c1)OCO3)C2.O=C(O)C(F)(F)F	-5.39%
COCC(O)CN(C)c1ccnc2cc(Br)ccc12 (stereo not drawn)	6.843%
COc1ccc(C(=O)N2CCOc3ccncc32)cc1	9.514%
CNC(=O)N1CCc2nc(C(=O)NCc3cccc(OC)c3)sc2CC1	-3.356%
NC(=O)c1cnc(NC2CCN(c3ccccn3)CC2)c(Cl)c1	18.4%
Cc1cc(C(=O)N2CCN(c3ncc4c(n3)CCOC4)CC2)sc1C	45.6%
COc1ccc(N2CCN(C(=O)C3CN(C)C(=O)N3)CC2(C)C)cc1 (stereo not drawn)	2.102%
COC(=O)CCC(=O)N(Cc1ccc2cc[nH]c2c1)C1CC1	90.28%
CCc1c(C)sc2c1c(N)nc(=O)n2CCN1CCCCC1	22.93%
c1ccc(CN2CCC(Nc3ncnc4c3CCNCC4)C2)cc1 (stereo not drawn)	21.59%
COc1cc(-c2cc(N)ncn2)cc(OC)c1OC	14.69%

SMILES	Percent Effect
Cc1nn(C)c(N(C)C)c1CNCc1nnc2n1CCCCC2.Cl	67.58%
COc1ncc(CN2C[C@@H]3CC[C@@](O)(c4ccc(C)cn4)[C@@H]3C2)cn1.O=C(O)CC(O)(CC(=O)O)C(=O)O	-1.54%
Cc1cccc(OCC(O)CNCc2c(C)nn(C)c2N(C)C)c1 (stereo not drawn)	33.74%
O=C(CNc1cc(-n2cnnn2)ccc1F)Nc1cc(F)ccc1F	3.475%
COc1ccc(OC)c(C2CCN(Cc3nc(C)n4ccccc34)C2)c1 (stereo not drawn)	51.45%
O=C(CCN1CCCO1)N1CC[C@@H](c2ccc3ccccc3c2)[C@H](O)C1	5.243%
CC(=O)N1CCN([C@@H]2CN(C(=O)c3ccccc3C)C[C@H]2O)CC1	-3.259%
CCC(CO)NCc1ccc(-c2ccccc2)o1.Cl (stereo not drawn)	5.639%
CN1CC[C@]2(CN(CC3CC3)C[C@H]2c2ccccc2)C1=O	-29.63%
CCOCC(=O)NCCc1nc(C)cc(C(F)(F)F)n1	8.236%
CNC(=O)C1CN(C)CCN(C(=O)CCn2nnc3ccccc32)C1 (stereo not drawn)	37.61%
O=c1cc(CN2CCCC2)nc2n1CCCN(CC1CC1)C2	-16.69%
COCCS(=O)(=O)c1ncc(CN(C)CC(C)C)n1Cc1ccccc1	-3.776%
CN(C)S(=O)(=O)N1CCN(c2ccnc(N3CCCC3)n2)CC1	12.56%
Cl.O=S(=O)(N1CCCC1)N1CC[C@H](c2ccccc2)[C@H]2NCCCC[C@H]21	-130.5%
COc1ccc(N2CCC(N3C[C@H](NC(C)=O)[C@@H](C(C)C)C3)CC2)cc1	33.6%
CCc1cc(=O)[nH]c(NC2CCN(S(=O)(=O)c3ccccc3)CC2)n1	69.51%
CC(C)Nc1nc(C(=O)Nc2ccccn2)cs1	27.58%
Cc1c[nH]c(C2COCCN2C(=O)c2ccc(=O)[nH]n2)n1 (stereo not drawn)	0.9699%
CC(C)NC(=O)CCC(=O)N1CCC(c2noc3cc(F)ccc23)CC1	-48.35%
Cc1cc2c(=O)n3c(nc2s1)CCN(C(=O)c1sc(C)nc1C)CC3	10.24%
COCCn1c2c(ccc1=O)CCN(C(=O)C1CC=CC1)CC2	18.02%
CC(NC(=O)NCc1ccccc1)(C(=O)O)c1ccco1 (stereo not drawn)	-57.05%
COc1cccc(CN2CCCCCC2c2sccc2C)c1O (stereo not drawn)	53.6%
Cc1ccccc1OC1CCN(CC(=O)Nc2c(C)nn(C)c2C)CC1	59.98%
CNC(=O)[C@@H]1CN(Cc2ccccc2)C[C@H]1C(=O)c1ccc(F)cc1	28.54%

SMILES	Percent Effect
COc1ccc(NC(=O)CCn2nc(-c3cccs3)oc2=O)cc1OC	-4.295%
COC(=O)Cn1c(=O)nc2n1C(=O)N(c1ccc(F)cc1)C2	8.177%
Cc1cc(C)n(C2CCN(Cc3nc4ccccc4n3C)CC2)n1	18.24%
CCCn1cc(Cl)c(C(=O)N2C[C@H]3C[C@H](OC)C[C@H]3C2)n1	4.304%
CC(=O)NCCCNCc1c(C)nn(CC(C)C)c1N(C)C	2.619%
CCOC(=O)Cn1c(=O)nc2n1C(=O)N(c1ccccc1)C2	-0.8928%
CCOCC1CN(C(=O)Cc2ccccn2)Cc2cn(C)nc21 (stereo not drawn)	-4.26%
COc1cccc2cc(CNCc3ccnc(N4CCCCC4)c3)oc12	60.34%
CC(Nc1ccc2c(c1)CCC2)c1nc(C2CC2)no1 (stereo not drawn)	27.18%
CC(C)n1ccc(-c2cc(C(=O)N3CCCC3)c3ccccn23)n1	40.75%
COc1ccccc1C1CCN(C(=O)CN2C(=O)OC(C)(C)C2=O)CC1	53.49%
CCc1ccc(S(=O)(=O)Nc2c(C)cccc2C(=O)O)s1	52.73%
Cl.O=C(Cn1c(-c2ccco2)cc2cccnc21)N1CCCC1	60.37%
Cc1[nH]ncc1CCCNC(=O)Nc1ccc(F)cc1	-28.46%
Cc1cc2nc(C(C)C)cc(N3CCN(c4ccc(O)cc4)CC3)n2n1	103.7%
CNc1nc2c(s1)C(c1c(F)cccc1Cl)CC(=O)N2 (stereo not drawn)	108%
Cc1cc(N[C@H]2CCCN(Cc3ccccc3)C2)n2nc(C)cc2n1	-6.549%
Cn1nc(Br)c2c(NCCNc3ncccn3)ncnc21	7.21%
CNC(=O)c1cc2ccccc2n1C	-0.05075%
O=C(c1ccc[nH]1)N1CCOCC2(C1)CN(c1ccccc1)C(=O)CO2 (stereo not drawn)	34.74%
CC(C)c1nc(-c2cc(C(=O)O)c3ccccn23)cs1	89.3%
COc1ccc(Cc2c(O)nc(SC)n(-c3ccccc3)c2=O)cc1	-12.72%
Cc1ncccc1-c1cc2cccnc2n1CCCNC(=O)C1CC1.Cl	15.61%
Cn1ncc2c(N3CCS(=O)(=O)CC3)nc(C3CCCC3)nc21	-13.36%
CCOC(=O)[C@H]1CNC[C@H]1C(=O)OCC.Cl	36.02%

From ChEMBL document CHEMBL3988442, “University of Dundee, Small-Polar-MMV Screening Library” (2021)
